PubChem BioAssay (NCI)
About 79,000 compounds went through this panel and 15% of them were active in at least one assay; those are over-represented in the sample as a whole. Unmarked numbers belong to inactive results. Calls of active or inactive are those of the source. Cut-off read from the data, not from the text of the source: active = growth inhibition above about 70%; inactive = the rest.

Tests used:
[1] = NCI Yeast Anticancer Drug Screen. Data for the rad50 strain (AID 155);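 note: 0% = growth of vehicle-only cultures of the same strain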; settings: S. cerevisiae rad50 strain growth inhibition, active compounds read high
Method in brief: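 Relative growth inhibition (compound vs vehicle) was measured in yeast with a defined repair-gene alteration.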

[2] = NCI Yeast Anticancer Drug Screen. Data for the mec2-1 strain (AID 157); settings: S. cerevisiae mec2-1 strain, active compounds read high
Method in brief: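 Compounds were applied to mec2-1 yeast cells. Their growth was then compared with that of vehicle-treated cultures to give growth inhibition.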

[3] = NCI Yeast Anticancer Drug Screen. Data for the sgs1 mgt1 strain (AID 161);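 note: 0% = growth of cultures given vehicle only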; settings: S. cerevisiae sgs1 mgt1 strain, active compounds read high
Method in brief: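 This yeast growth screen uses a strain with defined DNA-repair lesions; compound-treated growth is compared with vehicle-treated growth.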

[4] = NCI Yeast Anticancer Drug Screen. Data for the cln2 rad14 strain (AID 165);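 note: 0% = growth equal to vehicle treated cultures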; settings: S. cerevisiae cln2 rad14 strain, active compounds read high
Method in brief: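 Strain: cln2 rad14 yeast, altered in cell cycle control and DNA damage repair. Read-out: growth inhibition vs vehicle.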

[5] = NCI Yeast Anticancer Drug Screen. Data for the bub3 strain (AID 167); settings: S. cerevisiae bub3 mutant strain, active compounds read high
Method in brief: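 Screening used yeast with an engineered genetic alteration affecting cell cycle control. Compound-exposed cultures were compared with vehicle cultures, and reduced growth was taken as inhibition.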

[6] = NCI Yeast Anticancer Drug Screen. Data for the mlh1 rad18 strain (AID 175); settings: S. cerevisiae mlh1 rad18 strain growth inhibition, active compounds read high
Method in brief: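 A repair-deficient yeast strain is exposed to test compound, and growth is scored relative to vehicle-treated controls.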

[7] = at 5.0 µM (retest, dose inferred, filed as 0.5)
[8] = at 50.0 µM (retest, dose inferred, filed as 5.0)

SMILES | growth inhibition [1, 7] | growth inhibition [1, 8] | growth inhibition ([1]; at 50.0 µM) | growth inhibition [2, 7] | growth inhibition [2, 8] | growth inhibition ([2]; at 50.0 µM) | growth inhibition [3, 7] | growth inhibition [3, 8] | growth inhibition ([3]; at 50.0 µM) | growth inhibition [4, 7] | growth inhibition [4, 8] | growth inhibition ([4]; at 50.0 µM) | growth inhibition [5, 7] | growth inhibition [5, 8] | growth inhibition ([5]; at 50.0 µM) | growth inhibition [6, 7] | growth inhibition [6, 8] | growth inhibition ([6]; at 50.0 µM)
C[C@]12C[C@H](c3ccccc3)Nc3ccccc3N1C(c1ccccc1)=NO2 | 0% | 83% (active) | 64.5% | -13% | 80% (active) | 59.7% | 21% | 80% (active) | 81.5% (active) | 9% | 74% (active) | 54.4% | 6% | 87% (active) | 67.4% | -8% | 88% (active) | 71% (active)
CCCCC(=O)N/N=C(\C)[C@]1(O)Cc2c(O)c3c(c(O)c2[C@@H](OC2CC(N)C(O)C(C)O2)C1)C(=O)c1c(OC)cccc1C3=O (some centres not stated) | 64% | 97% (active) | 98.7% (active) | -12% | 97% (active) | 99.2% (active) | 17% | 97% (active) | 51.5% | 8% | 89% (active) | 97.1% (active) | 15% | 98% (active) | 98.5% (active) | 17% | 97% (active) | 98.5% (active)
O=NNc1ccc(-c2ccc([N+](=O)[O-])cc2)cn1 | 18% | 47% | 25.4% | 11% | 37% | 5.85% | 8% | 31% | 30.6% | 26% | 31% | 34.2% | 14% | 18% | -11.7% | 10% | 48% | 30.1%
CCOP(=O)(OCC)/C(C#N)=C/c1ccc(Oc2ccccc2)cc1 | -12% | 97% (active) | 90.2% (active) | -42% | 98% (active) | 93.6% (active) | -11% | 97% (active) | 91.5% (active) | -5% | 98% (active) | 90.6% (active) | -3% | 94% (active) | 90.5% (active) | 1% | 97% (active) | 89.8% (active)
CC(C)(C)NCc1cc(Nc2ccnc3cc(Cl)ccc23)cc(-c2ccc(Cl)cc2)c1O | -6% | 19% | 14.7% | -4% | 17% | -16.1% | -5% | -15% | -9.6% | -2% | 18% | 68.5% | 7% | -8% | 2.1% | -1% | 22% | 20.5%
COc1ccccc1C1c2cc3c(cc2OC(N2CCOCC2)C1C)OCO3 (configuration not stated) | 15% | 18% | 37.2% | 9% | 9% | 14.2% | 26% | 47% | 26.4% | 25% | 56% | 18.3% | 18% | 57% | 40.8% | 9% | 32% | 59.5%
CC1=C(Br)S(=O)(=O)N(c2ccccc2)C(CBr)=C1Br | 57% | 95% (active) | 19.8% | 41% | 97% (active) | 18.1% | 81% (active) | 99% (active) | 16.9% | 26% | 95% (active) | 5.05% | 53% | 96% (active) | 27.7% | 70% (active) | 93% (active) | 50.1%
Cc1ccc2sc3ccc(N)cc3c(=O)c2c1 | 27% | 84% (active) | 62.6% | 24% | 74% (active) | 31.6% | 26% | 89% (active) | 60.6% | 26% | 58% | 43.7% | 25% | 95% (active) | 66.2% | 27% | 92% (active) | 81.8% (active)
CC(C)c1ccc(N2C(=O)C=CC2=O)cc1 | 98% (active) | 97% (active) | 99.7% (active) | 98% (active) | 99% (active) | 99.7% (active) | 95% (active) | 98% (active) | 99.5% (active) | 91% (active) | 99% (active) | 99.5% (active) | 98% (active) | 98% (active) | 99.5% (active) | 95% (active) | 98% (active) | 99.2% (active)
CCCCOS(=O)(=O)c1ccc(C)cc1 | -7% | 15% | 9.1% | -4% | -22% | -82.3% | -8% | 7% | -9.45% | 1% | -15% | 25.1% | -16% | -39% | -23.5% | -6% | -4% | -3.55%
CCOc1ccc2c(c1)CCC1C2CCC2(C)CC(O)CC12 (configuration not stated) | 11% | 98% (active) | 97.7% (active) | 3% | 67% | 97.5% (active) | 22% | 99% (active) | 54% | -18% | 82% (active) | 98.6% (active) | -4% | -3% | 98.1% (active) | 14% | 99% (active) | 98.6% (active)
O=C1C2CCCC3CCCC(C(=O)N1O)C32 (configuration not stated) | 89% (active) | 96% (active) | 91.9% (active) | 90% (active) | 98% (active) | 93% (active) | 70% (active) | 94% (active) | 93.5% (active) | 52% | 69% | 74.7% (active) | 93% (active) | 97% (active) | 92% (active) | 87% (active) | 97% (active) | 90.3% (active)
O=CC(=C\c1ccco1)/C(C=O)=C\c1ccco1 | 11% | 25% | 18.1% | 7% | 44% | 5.45% | 11% | 63% | 13% | 2% | 15% | 33.9% | -6% | 33% | -23.6% | 21% | 86% (active) | 71.9% (active)
O=[N+]([O-])c1cc(Br)cc2c1nc(NCCCO)c1ccccc12 | 42% | 93% (active) | 95.7% (active) | 11% | 92% (active) | 96.4% (active) | 43% | 96% (active) | 98.5% (active) | 33% | 89% (active) | 94.3% (active) | 12% | 96% (active) | 94.6% (active) | 59% | 97% (active) | 98.8% (active)
CC(C)=CCc1c2c(c3occ(-c4ccc(O)c(O)c4)c(=O)c3c1O)C=CC(C)(C)O2 | 16% | 90% (active) | 90.8% (active) | 29% | 95% (active) | 94.1% (active) | 9% | 93% (active) | 94.8% (active) | -25% | 76% (active) | 91.5% (active) | -7% | 94% (active) | 89% (active) | -2% | 90% (active) | 90.8% (active)
c1ccc(CCCCc2ccncc2)cc1 | 1% | 28% | 87.3% (active) | 1% | 13% | 46.2% | 0% | 47% | 94% (active) | 5% | 11% | 63.6% | 24% | 81% (active) | 93.5% (active) | -3% | 18% | 88.5% (active)
CCC(C)(C[NH-])C[NH-].[Cl][Pt+2][Cl] | 13% | 27% | 28% | 19% | 28% | 45.9% | 18% | 28% | 3.9% | 26% | 34% | 10.4% | 11% | 28% | -14.7% | 25% | 42% | -17.6%
CC/C=C(\C)CC(C)O (configuration not stated) | -3% | 16% | 64.9% | -4% | 3% | 43.8% | -3% | 18% | 77.6% (active) | 1% | 9% | 59.7% | 1% | -5% | 57% | -3% | 8% | 54.9%
Nc1ccccc1C(=O)NCCc1c[nH]c2ccccc12 | 1% | 34% | 6.35% | -3% | 6% | 11.8% | 4% | 40% | 33.8% | -5% | 27% | 66.6% | -7% | 18% | 48.5% | 3% | 38% | 7%
